47 molecules from PubChem BioAssay can be followed below.

In general, inhibition refers to the relative decrease from the control value, in per cent.

Values without a mark were called inactive. No rule for the calls is given here.

The target in the experiment is Pantothenate synthetase (Mycobacterium tuberculosis (strain ATCC 25618 / H37Rv)) (UniProt P9WIL5). In words: Recombinant Mtb pantothenate synthetase (PanC) inhibitors, coupled enzyme, confirmatory (AID 375).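 Also: 0% = full reaction with vehicle and 100% = no enzyme background.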 The settings on record: coupled enzyme assay; at 10 µM, active compounds read high.
Chain of Pantothenate synthetase (Mycobacterium tuberculosis (strain ATCC 25618 / H37Rv)) (P9WIL5 whole entry, looked up): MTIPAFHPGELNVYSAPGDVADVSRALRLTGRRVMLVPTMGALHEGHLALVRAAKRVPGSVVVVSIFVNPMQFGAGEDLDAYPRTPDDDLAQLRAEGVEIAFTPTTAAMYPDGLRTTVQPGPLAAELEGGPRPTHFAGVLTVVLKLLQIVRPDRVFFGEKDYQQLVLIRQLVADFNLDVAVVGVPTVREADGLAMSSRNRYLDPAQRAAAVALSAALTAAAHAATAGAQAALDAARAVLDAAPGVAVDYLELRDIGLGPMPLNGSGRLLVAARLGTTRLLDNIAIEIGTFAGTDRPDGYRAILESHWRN

`CCCCN1C(=O)C2C(C(=O)Nc3cccc(OC)c3)C3C=CC2(O3)C1C(=O)NC1CCCCC1C` (configuration not stated): the inhibition was 0%. In the case of `COc1ccc(N2CCN(C(=O)CSc3nnc4n3C(C)(C)Cc3ccccc3-4)CC2)cc1`, the inhibition is 0%.

As to `Nc1nc(-c2ccc(Cl)cc2)nn1C(=O)c1cccnc1`, the inhibition was 0%. As for `CCOc1ccc(C2CC(c3cccc(OC)c3)Nc3nc(N)nn32)cc1` (configuration not stated), the figure is 0%. As for `CS(=O)(=O)N(CC(=O)NCCSCc1cccc(Cl)c1)c1ccc2c(c1)OCO2`, the figure is 1%; as for `Cc1cccc(Nc2nc3c(c(=O)n(C)c(=O)n3C)n2Cc2ccccc2)c1`, 5%; as for `Cn1c(=O)[nH]c(=O)c2c1nc(NC1CCCCC1)n2CC(=O)NC1CCCCC1`, 0%. Take `O=C1NC2(Nc3ccccc31)C(=O)Nc1ccccc12` (configuration not stated): the inhibition is 0%. As for `CC(C)(C)NC(=O)NC(=O)COc1ccccc1C#N`, the figure is 3%. The result for `Cc1cc(C)n(-c2ccc(C(=O)Nc3ccc4c(c3)OCCO4)cc2)n1` reads 2%; that for `N#Cc1cc2ccccc2nc1SCC(=O)Nc1ccccc1N1CCOCC1`, 0%. As for `COc1cc(OC)cc(-c2nc3nc(C)c(CCC(=O)O)c(C)n3n2)c1`, the figure is 0%; as for `C(=N\n1cnnc1)/c1cccc(OCCOc2ccccc2)c1`, 0%; as for `CCCn1c(=O)c2[nH]c(C3CCCC3)nc2n(CCC)c1=O`, 7%.

As for `COC(=O)c1ccc(Oc2nc(NC(C)C)nc(N(C)C)n2)cc1`, the inhibition is 1%. As for `Cc1ccc(S(=O)(=O)N(CC(=O)N2CCOCC2)CC(=O)N2CCOCC2)cc1`, the figure is 0%; as for `COC(=O)c1ccccc1NC(=O)c1cnc2sccn2c1=O`, 5%. The result for `CCOc1ccccc1N1CCN(c2nc3ccccc3nc2C(C#N)C(=O)OC)CC1` (configuration not stated) reads 5%; that for `Cc1cc(NC(=O)COc2ncnc3sc(C)c(C)c23)no1`, 0%. Turning to `Nc1nc(CSc2nc3ccccc3[nH]2)nc(N2CCOCC2)n1`, the inhibition was 4%. `O=c1cc(NCc2ccccc2)nc2n1CCCS2`: the inhibition is 0%. Regarding `CC1Oc2ccccc2N(Cc2ccccc2Cl)C1=O` (configuration not stated), the inhibition was 9%. The result for `Cc1ccc(N2C(=O)c3ccccc3C2O)nc1` (configuration not stated) reads 1%. The result for `CC(C)CCNC(=O)CCNS(=O)(=O)c1ccc(Cl)cc1` reads 0%; that for `COc1ccc(Cc2nc(-c3ccc(Br)cc3)no2)cc1`, 7%.

For `COc1nc(C)ccc1-c1noc(-c2ccncc2)n1`, the inhibition is 2%. As for `CC1CCN(S(=O)(=O)c2cn(CC(=O)N3CCN(C)CC3)c(=O)c3ccccc23)CC1`, the figure is 4%. As for `CCC(C)(C)n1nnnc1C(c1ccncc1)N1CCN(c2cccc(OC)c2)CC1` (configuration not stated), the figure is 0%; as for `Cc1cc(C)c2c(=O)n(CC(=O)N3CCC(Cc4ccccc4)CC3)sc2n1`, 0%. `CC(NC(=O)Nc1ccccc1)C(c1cccs1)N1CCOCC1` (configuration not stated): the inhibition was 0%. As for `O=C1c2ccccc2-c2ccc(C(=O)N3CCOCC3)cc21`, the figure is 0%; as for `CC1CCC(NC(=O)Cn2ncc3ccccc32)CC1` (configuration not stated), 0%.

`CC1CCN(c2oc(-c3ccccc3F)nc2C#N)CC1`: the inhibition was 4%. As to `CCOC(=O)c1[nH]c2ccc(OC)cc2c1NC(=O)CCN1CCC(C)CC1`, the inhibition is 0%. The result for `CCCOc1ccccc1NC(=O)c1ccc(N)cc1` reads 3%; that for `COC(=O)c1ccc(-c2ccco2)n1Cc1nc(-c2ccc(OC)c(OC)c2)oc1C`, 2%; that for `NC(=O)CSc1nnc(-c2cnccn2)n1-c1ccccc1`, 0%. As for `CCOc1c(C)cc2[nH]c(CCC(=O)O)nc2c1C`, the inhibition is 0%. Regarding `Cc1cccc(NC(=O)Cn2c(=O)n(C)c3ccccc32)c1`, the inhibition is 0%. As for `O=C(Nc1ccccc1N1CCOCC1)c1ccc2ccccc2n1`, the figure is 0%; as for `CCOc1cc(N2CCOCC2)c(OCC)cc1NC(=O)CSc1cccc[n+]1[O-]`, 3%. With `COc1cccc(C(=O)CSc2nnc(COc3cccc4cccnc34)o2)c1`, the inhibition is 0%. As for `CCCCN1C[C@H](O)[C@@H](O)[C@H](O)[C@H]1CO`, the figure is 0%. In the case of `C=CCSC1=C(C#N)C(c2ccccc2Cl)CC(=O)N1` (configuration not stated), the inhibition was 0%. `CCn1c(=O)cc(OCC(=O)NCCCN2CC(C)CC(C)C2)c2ccccc21` (configuration not stated): the inhibition was 3%. The result for `O=c1c2cc(N3CCOCC3)ccc2[nH]c(=S)n1CCCN1CCCCC1` reads 1%; that for `CCCCNC(=O)c1nnn(-c2ccccc2)c1N`, 0%.
